Only some compounds are listed: those with a hit (about 3% of all), similar ones and a draw of the others.
SNCA expr inh = SNCA gene expression inhibition; HEK-293 SNCA-luciferase knock-in, luminescence, 24 h; Potency, µM (series often up to 57.2 µM), actives largely listed as inhibitors; hit rate 0.17% among 140,000; AID 1671194; also: nearly all actives have a fitted effect of over 45% in size
KDM5B inh = blocks human KDM5B histone demethylase activity | Q9UGL1 | hit rate 2.6% among 220,000 | KDM5B demethylase, FDH-coupled NADH fluorescence (FDH is formaldehyde dehydrogenase) | Potency, µM (doses to about 57.7 µM), actives largely listed as inhibitors; also: nearly all actives have a fitted effect of over 70% in size
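Inhibition is measured as reduced NADH fluorescence generation from FDH coupling to formaldehyde release. Truncated KDM5BΔAP at 200 nM final acts on H3K4me3 peptide (12.5 µM in substrate mix) in pH 7.5 HEPES buffer with Tween-20, 30 min, room temperature.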
IP6K1 inhibitor = IP6K1 kinase inhibition. Q92551. IP6K1 kinase, ADP-Glo luminescence, 2 h; stronger effect = lower value. activity change, % (series mostly up to about 58 µM). hit rate 0.81% among 140,000; in the data active = activity change below about -25%
Target sequence (Q92551 whole entry, looked up): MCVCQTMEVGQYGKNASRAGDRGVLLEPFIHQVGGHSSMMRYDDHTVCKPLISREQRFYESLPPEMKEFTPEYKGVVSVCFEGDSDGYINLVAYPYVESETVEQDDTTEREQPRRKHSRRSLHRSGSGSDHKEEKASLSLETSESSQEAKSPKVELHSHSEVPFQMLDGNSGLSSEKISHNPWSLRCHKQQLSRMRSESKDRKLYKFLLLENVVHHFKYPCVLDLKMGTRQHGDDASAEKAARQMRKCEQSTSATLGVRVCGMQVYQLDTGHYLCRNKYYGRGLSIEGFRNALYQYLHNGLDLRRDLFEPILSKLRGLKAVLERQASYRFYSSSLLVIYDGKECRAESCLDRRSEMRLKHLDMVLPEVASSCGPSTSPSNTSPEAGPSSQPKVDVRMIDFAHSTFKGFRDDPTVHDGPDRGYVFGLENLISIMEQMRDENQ
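ADP-Glo luminescence measures ADP made by human IP6K1 during a 2 h RT reaction with ATP/IP6 (mix at 1.3 mM/130 uM); top library doses 57.5 and 19.1 uM final.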
SNCA viab count = counter-screen for SNCA expression inhibitors: cell viability; HEK-293-SNCA-luc viability, GF-AFC fluorescence, 24 h; Potency, µM (highest dose often 57.1 µM), actives largely listed as cytotoxic; hit rate 0.12% among 150,000; also: nearly all actives have a fitted effect of over 30% in size
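HEK-293-SNCA-luc cells (1500/well) plated 24 h, then exposed 24 h to a dilution series; GF-AFC added 30 min at 37C, fluorescence 405/540 nm; normalised to medium-only and DMSO wells, Hill fit.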
Large screens that a line does not name were inactive; ! = a repeat was not active. Unless noted, calls follow the shape of the dose curve; as a rule, active = well fitted curve in the direction sought with a large enough effect; inconclusive = small, poorly fitted or top-dose-only effect, or another doubt; inactive = no such curve, though single readings can be large; an effect the other way counts as inactive or inconclusive.

CC1(COCC2CC2)COc2ccc(C(=O)NCc3ccccc3)cc2N1 (stereo not given)	KDM5B inh 35.5µM
CN1C(=O)N(C)C2(CCN(c3cc(C4CC(O)C4)ncn3)CC2)C1=O (stereo not given)	none
O=[S+]([O-])(c1cccnc1)c1nnn2c1nc(N1CCOCC1)c1ccccc12	none
CCc1noc(-c2cccn3c(CNC(=O)c4c(F)cccc4Cl)nnc23)n1	KDM5B inh 28µM
COc1ccccc1C(=O)NCc1nnc2ccc(-c3ccc(C)cc3)nn12	KDM5B inh 12.6µM, SNCA viab count inconclusive
Cc1occc1-c1nc2ccncc2[nH]1	KDM5B inh 32µM!
COc1ccccc1CNC(=O)c1cc2c(s1)-c1ccccc1OC2	KDM5B inh inconclusive
Cc1nc(CN2CC3(CCN(C)C3)c3cc(C(=O)NCC4CC4)ccc32)cs1 (stereo not given)	KDM5B inh 28µM
COc1ccc(C(=O)N[C@H]2CO[C@H]3[C@@H]2OC[C@@H]3n2nnnc2Oc2ccc3c(c2)OCO3)cc1	SNCA expr inh inconclusive, KDM5B inh 35µM
Cn1cnc(C(=O)N[C@@H]2CN(c3ncccn3)C[C@H]2CO)c1	KDM5B inh 28.2µM
Cc1noc2c(Nc3ccncc3)cc(-c3ccc(F)cc3)nc12	KDM5B inh 28.2µM
Cc1oc(C(O)c2ccccc2F)nc1C(=O)Nc1ccc2[nH]ccc2c1 (stereo not given)	none
CCN1C[C@H]2COc3ccccc3[C@H]2N(C(=O)c2ccccc2OC)CCC1=O	none (no result: SNCA expr inh, KDM5B inh, SNCA viab count)
Cc1cc(C[C@@H]2COC[C@@H]2NC(=O)c2cnn3ccccc23)on1	KDM5B inh 28µM
Cc1ccc(-c2ccccc2CN2CCN(C(=O)N(C)C)CC2)cc1Cl	none (no result: KDM5B inh)
Cc1ccc(C#N)c(N2CCCC(c3nccn3CC3CCC3)C2)n1 (stereo not given)	SNCA expr inh inconclusive, KDM5B inh 31.6µM
O=C(NCCc1ccc(Cl)cc1)C1CCCN1C(=O)c1cccc(-c2cccnc2)c1 (stereo not given)	none (no result: SNCA expr inh, KDM5B inh, SNCA viab count)
COc1ccc2c(c1)CCN=C2C[C@H]1CN(C(=O)c2ccccc2)CC[C@H]1CC(=O)O	KDM5B inh 28.2µM
Cc1cccn2c3c(c(=O)nc12)C(c1cccc(F)c1)CC(=O)N3 (stereo not given)	none
CCN1CCC(N2CCC3(CC2)NCCc2c3[nH]c3ccc(OC)cc23)CC1	KDM5B inh inconclusive
CCOc1ccc(C(=O)NC2CCCN(c3cc(-c4ccccc4)[nH]n3)C2)cc1OCC (stereo not given)	none
COc1cccc(-c2cc(C(=O)NCCc3ccccn3)c3cnn(C)c3n2)c1	none (no result: SNCA expr inh, KDM5B inh, SNCA viab count)
COCCN1CC2(CCC1=O)CCN(C(=O)C(C)SC)CC2 (stereo not given)	none
C=CCNc1nc(-c2c(C(=O)OC)c(C)n(C3CC3)c2C)cs1	none (no result: SNCA expr inh, IP6K1 inhibitor, SNCA viab count)
Cc1ccc(C(NC(=O)C2CCCCC2)c2cccnc2)cc1 (stereo not given)	none (no result: SNCA expr inh, IP6K1 inhibitor, SNCA viab count)
CCOC(=O)N1CCN(Cc2nc3cc(NC(=O)c4ccccc4OC)ccc3n2C(C)C)CC1	KDM5B inh inconclusive, IP6K1 inhibitor -57
N#Cc1cccnc1-c1cccc(C(=O)NCCNC(=O)c2ccc(F)cc2)c1	none (no result: KDM5B inh)
CC(C)N1CC[C@@H]2[C@H]1C(=O)NC[C@H](CCC(=O)N1CCc3ccccc31)N2C	none
COc1ccc(-c2cc3c(cn2)CN(Cc2cccnc2)CCN3)cc1F	KDM5B inh 35µM
O=C(NCCN1CCCCC1)c1ccc(-c2ccc(N3CCCCC3)nc2)cc1	KDM5B inh 28µM, SNCA viab count inconclusive
CC(C(=O)Nc1ccc(F)cc1)N1CCN(C(=O)c2cccs2)CC1 (stereo not given)	none (no result: SNCA expr inh, IP6K1 inhibitor, SNCA viab count)
C[S+](=O)([O-])CCn1ncc2cc(OCC3CCN(c4ncccn4)CC3)ccc21	SNCA expr inh inconclusive, KDM5B inh 35µM
c1ccc(CN2CCC[C@H]2c2nc(-c3ccnc(N4CCOCC4)c3)no2)nc1	KDM5B inh 28µM
Cc1nnnn1CC(=O)NCc1cccnc1N(C)CCc1ccccn1	none
Cc1ccc(-c2csc(Nc3ccc(O)cc3)n2)cc1C	none (no result: SNCA expr inh, IP6K1 inhibitor, SNCA viab count)
O=c1[nH]c(C2CCCN(Cc3ccccn3)C2)nn1-c1ccccc1 (stereo not given)	SNCA expr inh inconclusive, KDM5B inh 22µM
COCCn1cc2c3c(cccc31)CN(C(=O)CCc1ccccc1OC)CC2	KDM5B inh inconclusive
O=C(N1CCN(c2ccccn2)CC1)C1(c2ccc(Cl)cc2)CCOCC1	KDM5B inh 79µM
CC(=O)N1CCN(C(=O)c2ccc(-c3ncc4cnc(-c5cccc(F)c5)cn34)cc2)CC1	KDM5B inh inconclusive
CC1CCN(CCNC(=O)c2cc3cn(C(C)C)cc3s2)CC1	KDM5B inh 14µM
CC(C)C(=O)Nc1ccc(C2(C(=O)N3CCCCC3)CCCCC2)cc1	none
COc1cc(NC(=O)c2cc3c(N4CCSCC4)nc(C)cn3n2)cc(OC)c1OC	KDM5B inh 22µM
O=C(NCc1nnc2ccc(-c3ccc(Cl)cc3)nn12)c1cc(F)ccc1Cl	KDM5B inh 15.8µM
COC(=O)N1CCC(N2C(=O)c3c(c(C)nn3-c3ccccc3)C2C)CC1 (stereo not given)	none (no result: SNCA expr inh, KDM5B inh, SNCA viab count)
CC(C)OCCCNC(=O)c1cc(C2CC2)nc2onc(C3CCCN3)c12 (stereo not given)	KDM5B inh inconclusive
NC1CCN(Cc2ccc(C(=O)NCc3ccc(S(N)(=O)=O)cc3)c(=O)[nH]2)C1 (stereo not given)	KDM5B inh 22µM
CCCCCNC(=O)c1cc(-c2ccc(C(F)(F)F)cc2)nc2c1cnn2C	none (no result: SNCA expr inh, KDM5B inh, SNCA viab count)
COC(=O)CNC(=O)c1nc(-c2cccc(C(F)(F)F)c2)c2cnccn12	KDM5B inh 28.2µM
COCCn1cc2c3c(cccc31)CN(C(=O)CCCc1ccccc1)CC2	KDM5B inh 25µM
CN(C)CCCOCC1(C)COc2ccc(C(=O)Nc3ccccc3)cc2N1 (stereo not given)	KDM5B inh inconclusive
COCC1CN(Cc2ccc(Br)s2)CC12CCNCC2 (stereo not given)	KDM5B inh 10µM
CC(=O)NC(CO)C(=O)N1CCc2onc(-c3cccc4ccccc34)c2C1 (stereo not given)	KDM5B inh 32µM
N#CC1(NC(=O)CSc2nc(-c3ccccc3)cs2)CCCCC1	none (no result: SNCA expr inh, IP6K1 inhibitor, SNCA viab count)
CCC(CC)NC(=O)c1ccc2nccn2c1	none (no result: KDM5B inh)
Cn1c(-c2ccc(CN3CCc4[nH]cnc4C3C(=O)O)o2)nc2ccccc21 (stereo not given)	KDM5B inh 28µM
CCC(=O)Nc1ccc(C2(C(=O)N3CCN(c4ccccn4)CC3)CCCCC2)cc1	KDM5B inh inconclusive
COc1ccc(-c2cc(C(=O)Nc3ccccc3F)c3cnn(C)c3n2)cc1	none (no result: SNCA expr inh, KDM5B inh, SNCA viab count)
CCNc1nc2c(s1)C(c1cccnc1)CC(=O)N2 (stereo not given)	KDM5B inh inconclusive, IP6K1 inhibitor -46
O=C(O)c1cc2cn(C3CC3)cc2s1	KDM5B inh 25.1µM
CC(=O)c1ccc(NC(=O)N[C@H]2CO[C@H]3[C@@H]2OC[C@@H]3n2nnnc2Oc2cccc(N(C)C)c2)cc1	none
